Publication PMC5540273 (PLoS ONE, 2017)

Experiments:
Settings in all cases: concentration: 1 μM,replicates: in singlicate; n = 1
CAMK1 = system: CAMK1
CAMK2A = system: CAMK2A
CAMK2B = system: CAMK2B
CAMK2D = system: CAMK2D
CAMK2G = system: CAMK2G
CAMK4 = system: CAMK4
CAMKK1 = system: CAMKK1
CAMKK2 = system: CAMKK2
CASK = system: CASK
CDC2L1 = system: T1, CDC2L1
T1 construct: gene CDK11B

CDC2L2 = system: CDC2L2
CDC2L5 = system: T2, CDC2L5
T2 construct: gene CDK13

CDK11 = system: T3, CDK11
T3 construct: gene CDK19

CDK2 = system: CDK2
CDK3 = system: CDK3
CDK4-cyclinD1 = system: CDK4-cyclinD1
CDK4-cyclinD3 = system: CDK4-cyclinD3
CDK4 = system: CDK4
CDK5 = system: CDK5
CDK7 = system: CDK7
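Further: KINOMEscan kinase panel screen.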

| Structure (SMILES) | %Inh (CAMK1) [%] | %Inh (CAMK2A) [%] | %Inh (CAMK2B) [%] | %Inh (CAMK2D) [%] | %Inh (CAMK2G) [%] | %Inh (CAMK4) [%] | %Inh (CAMKK1) [%] | %Inh (CAMKK2) [%] | %Inh (CASK) [%] | %Inh (CDC2L1) [%] | %Inh (CDC2L2) [%] | %Inh (CDC2L5) [%] | %Inh (CDK11) [%] | %Inh (CDK2) [%] | %Inh (CDK3) [%] | %Inh (CDK4-cyclinD1) [%] | %Inh (CDK4-cyclinD3) [%] | %Inh (CDK4) [%] | %Inh (CDK5) [%] | %Inh (CDK7) [%] |
| --- | --- | --- | --- | --- | --- | --- | --- | --- | --- | --- | --- | --- | --- | --- | --- | --- | --- | --- | --- | --- |
| COC(=O)c1cccc(NC(=O)NC2CCN(c3ccnc(NCc4ccc(F)cc4)n3)CC2)c1 [GSK1379860] | 0 | 0 | 0 | 0 | 1 | 0 | 0 | 0 | 0 | 0 | 0 | 0 | 12 | 0 | 9 | 0 | 0 | 0 | 2 | 0 |
| CC(=O)Nc1nc2cnc(Nc3cc(NC(=O)c4cccc(CC(C)(C)C#N)c4)ccc3C)nc2s1 | 4 | 0 | 0 | 7 | 14 | 0 | 21 | 11 | 0 | 16 | 16 | 66 | 79 | 15 | 0 | 1 | 15 | 45 | 14 | 36 |
| COc1cc2ncn(-c3cc(OCC4CCCCC4)c(C(N)=O)s3)c2cc1OC [GSK204559] | 13 | 0 | 0 | 5 | 33 | 0 | 12 | 26 | 19 | 0 | 6 | 0 | 12 | 0 | 21 | 0 | 0 | 8 | 0 | 86 |
| Cc1cccc(-c2nc(Nc3ccncc3)c3sccc3n2)n1 [GW869641] | 24 | 3 | 9 | 14 | 18 | 0 | 11 | 23 | 21 | 6 | 0 | 11 | 8 | 3 | 0 | 0 | 24 | 23 | 14 | 44 |
| Cc1nnc(-c2ccc3occ(-c4ccc(S(C)=O)cc4)c3n2)o1 (centres unmarked) | 3 | 0 | 0 | 0 | 0 | 0 | 6 | 11 | 0 | 0 | 0 | 0 | 0 | 6 | 0 | 0 | 0 | 0 | 0 | 0 |
| CCNCC(Cc1ccccc1)NC(=O)c1cc(Br)c(-c2ccnc3[nH]ccc23)s1.Cl.Cl (centres unmarked) [GSK1383280] | 41 | 0 | 0 | 23 | 34 | 21 | 19 | 25 | 0 | 16 | 22 | 0 | 39 | 0 | 12 | 0 | 6 | 0 | 0 | 24 |
| CCOC(=O)N1CCC(n2cnc(-c3ccc(F)cc3)c2-c2ccnc(N)n2)CC1 [SB-219952] | 0 | 0 | 0 | 0 | 8 | 12 | 0 | 0 | 0 | 11 | 23 | 30 | 29 | 0 | 0 | 24 | 6 | 32 | 0 | 30 |
| CS(=O)(=O)Nc1ccc(-c2ccnc3[nH]ccc23)cc1 [GSK993273] | 36 | 6 | 7 | 16 | 24 | 0 | 8 | 0 | 21 | 0 | 0 | 0 | 45 | 0 | 15 | 0 | 0 | 0 | 0 | 37 |
| CN1CCN(CCNc2nc3cc(Oc4ccc(NC(=O)Nc5cc(C(F)(F)F)ccc5F)cc4)ccc3[nH]2)CC1.Cl.Cl [GW768504] | 15 | 0 | 0 | 0 | 0 | 20 | 0 | 0 | 16 | 0 | 7 | 0 | 47 | 0 | 6 | 0 | 0 | 2 | 0 | 96.6 |
| COC(=O)Nc1nc2cc(Oc3ccc(NC(=O)Nc4cc(C(F)(F)F)ccc4Cl)cc3)ccc2[nH]1.Cl [GW697465] | 5 | 0 | 0 | 0 | 7 | 0 | 2 | 0 | 0 | 0 | 12 | 6 | 66 | 37 | 10 | 20 | 0 | 50 | 0 | 89 |
